Laboratory results taken from PubChem BioAssay.

system: Plasmodium falciparum Sir2 (PF13_0152, Sir2A); test: pfSir2 binders on small-molecule microarrays, primary screen, biochemical, small-molecule microarray, 635 nm fluorescence (AID 1098); details: small-molecule microarray binding, fluorescence 635 nm; higher = more signal;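 note: score merges spot fluorescence intensity with its signal-to-noise ratio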

Row | Structure (SMILES) | composite z-score
1 | OCCCC1=CC(c2ccc(CN3CCCC3)cc2)N(Cc2sc3ccccc3c2Cl)CC1 (stereo not given) | 1.39
2 | O=C1O[C@H](c2ccccc2)[C@H](c2ccccc2)N2[C@H]1[C@@H](C(=O)N1CCN(c3ncccn3)CC1)[C@]1(C(=O)Nc3ccc(C#CC4(O)CCCCCC4)cc31)[C@H]2c1ccc(OCCO)cc1 | 1.82
3 | O=C1C2C=CC(C(O)c3ccc(Br)cc3)N(Nc3ccccc3F)C2C(=O)N1c1ccccc1 (stereo not given) | 0.708
4 | COCCOC(=O)N1C(=O)[C@@]2(c3cc(C#CCC(C(=O)OC)C(=O)OC)ccc31)[C@H](C(=O)N1CCc3cc(OC)c(OC)cc3C1)[C@H]1C(=O)O[C@H](c3ccccc3)[C@H](c3ccccc3)N1[C@@H]2c1ccc(OCCO)cc1 | 1.37
5 | CC(CO)N1C(=O)[C@@H]2[C@H]3C(=O)OCC=C[C@H]3OC23C=CCN(CCN2CCOCC2)C(=O)[C@@H]13 (stereo not given in full) | 1.12
6 | C=C(COC)C(=O)CC[C@@H](OC(=O)c1cccnc1)c1ccc(OCCO)cc1 | 0.872
7 | COC(=O)[C@@]1(Cc2ccc(OC)cc2)[C@H]2c3cc(C(=O)N4CCCC4)n(Cc4cccc5ccccc45)c3C[C@H]2CN1C(=O)c1ccccc1 | 0.654
8 | CC(C)(C)OC(=O)CC[C@@]1(C(=O)NCc2ccccc2)N=C(c2ccc(OCCCO)cc2)O[C@@H]1c1ccccc1N=[N+]=[N-] | 0.71
9 | C=CC[C@@]1(C(=O)N2CCOCC2)N=C(c2ccc(OCCCO)cc2)O[C@@H]1c1ccccc1CN=[N+]=[N-] | 0.706
10 | COC(=O)[C@@]1(Cc2ccc(F)cc2)[C@H]2c3cc(C(=O)N4CCCC4)n(CCc4ccc(O)c(O)c4)c3C[C@H]2CN1C(=O)c1ccccc1 | 0.391
11 | CCOC(=O)C[C@H]1[C@H](OC(=O)c2cc3ccccc3oc2=O)[C@@H](NC(=O)c2ccc(-c3ccccc3)cc2)c2cc(OCCCO)ccc2N1C(=O)c1ccc2ccccc2n1 | 0.853
12 | COc1ccc([Si](C)(C)[C@H]2[C@H](CCn3cc([C@H](O)c4ccccc4)nn3)O[C@@]3(C(=O)N(Cc4ccc(N5C(=O)c6cccc7cccc5c67)cc4)c4ccccc43)[C@@H]2C)cc1 | 0.93
13 | C[C@@H]1NC(=O)[C@@]23C(=O)N[C@@H](Cc4ccccc4)C2[C@H](C)[C@@]2(C)O[C@H]2C3/C=C/C/C=C\CNC(=O)[C@@H]2CCCN2C1=O (stereo not given in full) | 0.685
14 | COC(=O)[C@@]1(Cc2ccccc2)[C@H]2c3cc(C(=O)N(C)C)n(Cc4c(CO)[nH]cc(C)c4=O)c3C[C@H]2CN1C(=O)c1ccccc1 | 0.42
15 | COC(=O)CCCCCCC(=O)Nc1ccc(NC(=O)CCCC[P+](c2ccccc2)(c2ccccc2)c2ccccc2)cc1 | 0.5

system: not listed separately; test: small-molecule microarray binders of probe aDKK1, primary screen, biochemical, biotinylated probe, 635/667 nm fluorescence (AID 1099); details: higher = more signal;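 note: score merges 667nm spot fluorescence with signal to noise across triplicate slides; reference of the scale not given here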

Row | Structure (SMILES) | composite z-score
16 | COc1ccc([Si](C)(C)[C@@H]2[C@@H](CC(=O)N3Cc4ccccc4C[C@H]3CO)O[C@]3(C(=O)N(C)c4ccccc43)[C@H]2C)cc1 | 0.405
17 | O=C(N1CCCCC1)[C@@]1(CCS(=O)(=O)c2ccccc2)COC(c2ccc(OCCCO)cc2)=N1 | 1.12
18 | O=C1NC(=O)C2C1C=CC(C(O)CCc1ccccc1)N2Nc1ccc(Cl)cc1Cl (stereo not given) | 1.39
19 | C=CCC(OC(C)=O)[C@@H]1[C@@H](N(Cc2cc3ccccc3o2)C(=O)c2ccc(-c3ccccc3)cc2)c2cc(OCCCO)ccc2N1C(=O)c1ccc2ccccc2c1 (stereo not given in full) | -0.106
20 | CCOC(=O)C[C@H]1[C@H](OC(=O)Cc2ccc3c(c2)OCO3)[C@@H](NC(=O)Cc2ccc(OC)cc2)c2cc(OCCCO)ccc2N1C(=O)c1ccc2ccccc2n1 | -0.189
21 | COC(=O)c1c2oc(c1C(=O)OC)C(=O)N(Cc1ccccc1)Cc1cn(nn1)C[C@H](Cc1ccccc1)NC(=O)N[C@H](CO)CC2 | -0.0239
22 | NC(N)=NCCCn1cc(CNC(=O)[C@@H](N)Cc2ccccc2)nn1 | 0.174
23 | NC(=O)N1C(=O)C2C(C1=O)C1C=C(CCCO)C2C(c2cccs2)N1Cc1cccc(OC(F)(F)F)c1 (stereo not given) | -0.0349
24 | CCOC(=O)C[C@H]1[C@H](OC(=O)c2cc3ccccc3oc2=O)[C@@H](NC(=O)Cc2ccc(OC)cc2)c2cc(OCCCO)ccc2N1C(=O)c1ccc2ccccc2n1 | 0.0588
25 | COCCOC(=O)N1C(=O)[C@@]2(c3cc(C#CC4=CCCCC4)ccc31)[C@H](c1ccc(OCCO)cc1)N1[C@H](c3ccccc3)[C@H](c3ccccc3)OC(=O)[C@H]1[C@@H]2C(=O)NC[C@H](O)c1ccccc1 | 0.677
26 | COC(=O)c1nc2oc1CC[C@@H](CO)NC(=O)N(C)Cc1cnnn1C[C@H](Cc1ccccc1)NC2=O | -0.148
27 | CN1C(=O)C2C=CC(C(O)COCc3ccccc3)N(N(c3ccccc3)c3ccccc3)C2C1=O (stereo not given) | 0.553
28 | COc1cc2c(cc1O)C(C)N(Cc1ccc([N+](=O)[O-])o1)CC2 (stereo not given) | 0.749
29 | C=CCOC(=O)[C@H]1[C@@H]2C(=O)O[C@@H](c3ccccc3)[C@@H](c3ccccc3)N2[C@@H](c2ccc(OCCOC(=O)[C@@H]3C[C@@H]4C(=O)N[C@@H](CCCCN(C)C)C(=O)N4[C@@H]3c3ccc(O)cc3)cc2)[C@]12C(=O)Nc1ccccc12 | 0.173
30 | CCOC(=O)C1=C[C@@H](c2ccccc2)N(S(=O)(=O)c2ccc(C)cc2)[C@H]1c1ccccc1Cl | 0.379
31 | C[N+](C)(C)CCCCCCNC(=O)[C@H]1C[C@H]2C(=O)NCC(=O)N2[C@H]1c1ccc(O)cc1 | -0.34
32 | COc1cc(CO)cc(I)c1O[C@H]1C=C(C(=O)NCCO)C[C@@H](NCc2ccc(F)cc2)[C@@H]1O | -0.197
33 | COC1OC[C@]2(C)[C@H]3C4=C(CN2C(=O)OC(C)(C)C)[C@H](C)C(CO)C(CO)C4CC[C@@H]13 (stereo not given in full) | 1.39

Row | Structure (SMILES) | composite z-score
34 | O=C1O[C@H](c2ccccc2)[C@H](c2ccccc2)N2[C@H]1[C@@H](C(=O)Nc1nc3ccccc3s1)[C@]1(C(=O)Nc3ccc(C#CCCO)cc31)[C@H]2c1ccc(O)cc1 | 0.39
35 | C=CCC(OC(C)=O)[C@@H]1[C@@H](N(Cc2cc3ccccc3o2)C(=O)Cc2ccc(F)cc2)c2cc(OCCCO)ccc2N1C(=O)c1ccc2ccccc2c1 (stereo not given in full) | -0.0572
36 | OCCCC1=CC(c2ccc(CN3CCCC3)cc2)N(Cc2sc3ccccc3c2Cl)CC1 (stereo not given) | 0.14
37 | O=C1O[C@H](c2ccccc2)[C@H](c2ccccc2)N2[C@H]1[C@@H](C(=O)N1CCN(c3ncccn3)CC1)[C@]1(C(=O)Nc3ccc(C#CC4(O)CCCCCC4)cc31)[C@H]2c1ccc(OCCO)cc1 | 0.695
38 | O=C1C2C=CC(C(O)c3ccc(Br)cc3)N(Nc3ccccc3F)C2C(=O)N1c1ccccc1 (stereo not given) | 0.0952
39 | COCCOC(=O)N1C(=O)[C@@]2(c3cc(C#CCC(C(=O)OC)C(=O)OC)ccc31)[C@H](C(=O)N1CCc3cc(OC)c(OC)cc3C1)[C@H]1C(=O)O[C@H](c3ccccc3)[C@H](c3ccccc3)N1[C@@H]2c1ccc(OCCO)cc1 | 0.0202
40 | CC(CO)N1C(=O)[C@@H]2[C@H]3C(=O)OCC=C[C@H]3OC23C=CCN(CCN2CCOCC2)C(=O)[C@@H]13 (stereo not given in full) | -0.373
41 | C=C(COC)C(=O)CC[C@@H](OC(=O)c1cccnc1)c1ccc(OCCO)cc1 | 0.131
42 | COC(=O)[C@@]1(Cc2ccc(OC)cc2)[C@H]2c3cc(C(=O)N4CCCC4)n(Cc4cccc5ccccc45)c3C[C@H]2CN1C(=O)c1ccccc1 | 0.741
43 | CC(C)(C)OC(=O)CC[C@@]1(C(=O)NCc2ccccc2)N=C(c2ccc(OCCCO)cc2)O[C@@H]1c1ccccc1N=[N+]=[N-] | 1.03
44 | C=CC[C@@]1(C(=O)N2CCOCC2)N=C(c2ccc(OCCCO)cc2)O[C@@H]1c1ccccc1CN=[N+]=[N-] | 0.906
45 | COC(=O)[C@@]1(Cc2ccc(F)cc2)[C@H]2c3cc(C(=O)N4CCCC4)n(CCc4ccc(O)c(O)c4)c3C[C@H]2CN1C(=O)c1ccccc1 | 1.8
46 | CCOC(=O)C[C@H]1[C@H](OC(=O)c2cc3ccccc3oc2=O)[C@@H](NC(=O)c2ccc(-c3ccccc3)cc2)c2cc(OCCCO)ccc2N1C(=O)c1ccc2ccccc2n1 | -0.183
47 | COc1ccc([Si](C)(C)[C@H]2[C@H](CCn3cc([C@H](O)c4ccccc4)nn3)O[C@@]3(C(=O)N(Cc4ccc(N5C(=O)c6cccc7cccc5c67)cc4)c4ccccc43)[C@@H]2C)cc1 | 0.0396
48 | C[C@@H]1NC(=O)[C@@]23C(=O)N[C@@H](Cc4ccccc4)C2[C@H](C)[C@@]2(C)O[C@H]2C3/C=C/C/C=C\CNC(=O)[C@@H]2CCCN2C1=O (stereo not given in full) | -0.33
49 | COC(=O)[C@@]1(Cc2ccccc2)[C@H]2c3cc(C(=O)N(C)C)n(Cc4c(CO)[nH]cc(C)c4=O)c3C[C@H]2CN1C(=O)c1ccccc1 | 0.183
50 | COC(=O)CCCCCCC(=O)Nc1ccc(NC(=O)CCCC[P+](c2ccccc2)(c2ccccc2)c2ccccc2)cc1 | -0.238
